Source: PMC4336329 (PLoS ONE, 2015)
In all, about 310,000 compounds went through this assay and about 14,000 (4.5%) showed an effect of 50% or more. The effect is printed as a negative number. Only a selection was taken, and strong results are over-represented in it overall.

target: human ether-à-go-go-related gene (hERG) potassium channel (human, UniProt Q12809); assay: primary screen, population patch clamp on CHO cells stably expressing hERG; higher = less effect of the substance
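Note: peak tail current of the secondary pulse compared with the same well before compound.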

Chain of human ether-à-go-go-related gene (hERG) potassium channel (Q12809 whole entry, looked up): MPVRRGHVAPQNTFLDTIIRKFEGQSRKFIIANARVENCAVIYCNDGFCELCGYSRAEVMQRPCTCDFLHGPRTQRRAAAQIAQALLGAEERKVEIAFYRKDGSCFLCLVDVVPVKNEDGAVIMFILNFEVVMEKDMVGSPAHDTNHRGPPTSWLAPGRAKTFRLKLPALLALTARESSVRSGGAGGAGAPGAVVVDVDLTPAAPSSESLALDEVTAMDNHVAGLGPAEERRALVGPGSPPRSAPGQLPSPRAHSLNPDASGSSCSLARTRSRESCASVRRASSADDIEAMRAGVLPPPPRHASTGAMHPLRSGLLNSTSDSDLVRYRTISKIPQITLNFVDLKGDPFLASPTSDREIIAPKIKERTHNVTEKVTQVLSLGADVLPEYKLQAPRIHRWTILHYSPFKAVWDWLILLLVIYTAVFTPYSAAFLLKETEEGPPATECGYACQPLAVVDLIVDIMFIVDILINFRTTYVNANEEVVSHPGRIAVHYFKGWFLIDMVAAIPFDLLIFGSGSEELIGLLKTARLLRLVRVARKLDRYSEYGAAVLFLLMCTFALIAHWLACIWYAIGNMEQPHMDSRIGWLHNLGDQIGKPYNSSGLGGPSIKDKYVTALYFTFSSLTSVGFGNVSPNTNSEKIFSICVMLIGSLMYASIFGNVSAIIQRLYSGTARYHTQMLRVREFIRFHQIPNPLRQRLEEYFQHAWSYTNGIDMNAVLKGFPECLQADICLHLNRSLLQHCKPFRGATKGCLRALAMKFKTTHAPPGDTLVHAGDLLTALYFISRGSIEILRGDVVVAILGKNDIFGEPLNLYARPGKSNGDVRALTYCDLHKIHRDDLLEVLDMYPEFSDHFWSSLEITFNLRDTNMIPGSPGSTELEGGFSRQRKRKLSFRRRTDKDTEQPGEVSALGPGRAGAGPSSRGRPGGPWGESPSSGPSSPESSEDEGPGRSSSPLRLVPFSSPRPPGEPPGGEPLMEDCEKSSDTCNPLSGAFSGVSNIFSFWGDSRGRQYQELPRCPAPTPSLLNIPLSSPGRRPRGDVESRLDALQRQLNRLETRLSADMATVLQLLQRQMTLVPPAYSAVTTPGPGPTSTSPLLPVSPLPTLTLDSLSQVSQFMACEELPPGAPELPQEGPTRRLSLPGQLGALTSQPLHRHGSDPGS

Row | Compound | hERG current change (%, negative = inhibition) at 10uM
1 | CCOC(=O)N1CCC(NC(=O)CCC(=O)c2ccccc2)CC1 | 10.8%
2 | CCOc1ccc(-c2noc(CCC(=O)O)n2)cc1 | -1.59%
3 | Cc1ccccc1NC1=CC(=O)CC(C)(C)C1 | -0.789%
4 | Cc1nn(C(C)C)c(C)c1CN1CCCC(CCC(=O)NCc2ccccc2F)C1 (stereo not drawn) | 0.286%
5 | CCCc1[nH]n(-c2ccc(F)cc2)c(=O)c1C=Nc1ccc(C)cc1 | 4.95%
6 | COc1ccc(NC(=O)c2cccs2)c([N+](=O)[O-])c1 | -3.28%
7 | CCOC(=O)Cc1csc(NC(=O)CSc2nnc(-c3ccncc3)n2Cc2ccco2)n1 | -5.63%
8 | O=Cc1cn(Cc2ccccc2)nc1-c1cccnc1 | 7.48%
9 | Clc1ccc(-n2ncc3c(NCCN4CCOCC4)ncnc32)cc1 | -34.7%
10 | N/C(=N\OC(=O)c1ccc(=O)n(Cc2ccc(Cl)cc2)c1)c1ccccn1 | -33.2%
11 | O=C1SCCC1NC(=O)C(c1ccccc1)c1ccccc1 (stereo not drawn) | 3.15%
12 | Cc1c(C(=O)N/N=C/c2ccccn2)nnn1-c1nonc1N | -15.6%
13 | CC(=O)Nc1ccc(N(C(=O)CNC(=O)c2ccco2)C(C(=O)NC2CCCC2)c2ccco2)cc1 (stereo not drawn) | 3.72%
14 | CC(Nc1nc(-c2cccc(Br)c2)cs1)c1nc2cc(Cl)c(N3CCCCC3)cc2n1CCOCCO (stereo not drawn) | -19.1%
15 | O=C(Cc1ccccc1)NN1C(=O)c2ccccc2C1=O | -9.37%
16 | Cc1nn(Cc2ccc(C(=O)N3N=C(C(F)F)CC3(O)C(F)F)o2)c(C)c1[N+](=O)[O-] (stereo not drawn) | -37.3%
17 | COc1ccc(-c2ccc(=O)n(Cc3ccc([N+](=O)[O-])cc3)n2)cc1 | -75%
18 | Cc1nc2c(-c3ccc(F)cc3)c(C)nn2c(C)c1CCC(=O)Nc1ccccc1 | 0.666%
19 | CCOC(=O)C(C)Sc1nc2ccccc2c(=O)n1CC1CCCCC1 (stereo not drawn) | -10.1%
20 | CCN(CC(=O)NCc1ccc(Cl)cc1)C(=O)CCC(=O)c1ccc(F)cc1 | -61.9%
21 | CCc1cc2c(=O)n(Cc3ccco3)c(SCC(=O)NC3CCS(=O)(=O)C3)nc2s1 (stereo not drawn) | -72.2%
22 | CCCCCCCCOc1ccc(C(=O)O)cc1 | 13.3%
23 | Cc1cc(NC(=O)c2ccc(N3C(=O)C4C5C=CC(C5)C4C3=O)cc2)no1 (stereo not drawn) | 8.53%
24 | COc1ccc(-c2cc(C(=O)N/N=C(\C)c3cccnc3)c3ccccc3n2)cc1 | 8.87%
25 | COc1ccc(-c2cc(C)no2)cc1S(=O)(=O)NCCCN1CCN(c2ccccc2)CC1 | -68%
26 | COC(=O)[C@H](CC(C)C)NC(=O)N1CCC(C)CC1 | 16.7%
27 | O=C(Nc1ccc(N2CCN(C(=O)c3ccccc3)CC2)cc1)c1ccc(Br)o1 | -75.9%

Row | Compound | hERG current change (%, negative = inhibition) at 10uM
28 | C[C@H]1C=C(C(=O)NCc2ccccc2)O[C@@H](OCc2ccc(CO)cc2)C1 | -10.5%
29 | CN(CCc1ccccn1)C(=O)Nc1ccc(Cl)cc1 | 6.31%
30 | COc1cc(/C=C(/NC(=O)c2ccccc2)C(=O)N2CCN(C)CC2)c([N+](=O)[O-])cc1OC | 9.52%
31 | CC(C)N1CCc2c(sc(NC(=O)CCS(=O)(=O)c3ccccc3)c2C#N)C1.Cl | -9.63%
32 | [O-]/C(=C(\C(=S)Nc1ccc(SC(F)F)cc1)[n+]1ccccc1)c1cc(Cl)ccc1Cl | 1.83%
33 | O=C(C1CCC(=O)N1Cc1ccccc1Cl)N1CCC2(CC1)OCCO2 (stereo not drawn) | -29.7%
34 | Cc1ccc2c(c1)N(C(=O)CCC(=O)NCc1cccc(F)c1)CCO2 | -5.21%
35 | CC[C@@H]1CN(C)[C@H]2Cc3c([nH]c4ccccc34)C(=O)C[C@@H]1[C@@H]2C(=O)OC | 11.8%
36 | CCCCCCCN1C2=NCCCN2c2ccccc21.Cl | -58.5%
37 | Cc1sc(NC(=O)c2ccco2)c(CN2CCCCC2)c1C | -49.9%
38 | c1ccc(-c2nc(CSc3nnc(-c4cccs4)o3)cs2)cc1 | -9.61%
39 | O=C(Nc1ccccc1)C1CCCN(C(=O)c2ccc(F)cc2)C1 (stereo not drawn) | -51.8%
40 | CCOc1cccc(C2/C(=C(/O)c3ccc4c(c3)CC(C)O4)C(=O)C(=O)N2CCN2CCOCC2)c1 (stereo not drawn) | 14.7%
41 | O=C(c1cccc(C(F)(F)F)c1)C1CCCN(C(=O)CCc2cnccn2)C1 (stereo not drawn) | -15.6%
42 | Cc1cccc2cc(CN(CCN(C)C)C(=S)NCc3ccco3)c(=O)[nH]c12 | -38.9%
43 | O=c1[nH]c(CN2CCN(S(=O)(=O)c3ccc4ccccc4c3)CC2)nc2ccccc12 | 2.03%
44 | COc1cc(NC(=O)c2ccccc2)ccc1NC(=O)c1cc2ccccc2o1 | 25.8%
45 | CCc1cccc2c(C(=O)C(NCCCOC)c3ccccc3)c[nH]c12 (stereo not drawn) | 2.05%
46 | COc1cc(C(C)=O)ccc1OCC(O)CNCC1(N2CCCCC2)CCCCC1.O=C(O)C(=O)O (stereo not drawn) | -42.1%
47 | CCCCN(C)CCNC(=O)CN1C(=O)CSc2ccc(S(=O)(=O)N3CCCC3)cc21 | -3.28%
48 | O=C(CN1CCN(Cc2ccccc2)CC1)Nc1ccc(Br)cc1 | -71.9%
49 | COc1ccc(C)cc1NC(=O)C(OC(=O)c1ccc(Cl)c(S(=O)(=O)N(C)c2ccccc2)c1)c1ccccc1 (stereo not drawn) | -0.711%
50 | O=C1CN(C(=O)c2ccccc2F)C(c2ccc(F)cc2)c2cc(F)ccc2N1 (stereo not drawn) | -11.7%
51 | CCn1cc(C(=O)O)c(=O)c2cnc(N3CCN(C(=S)Nc4ccccc4C(F)(F)F)CC3)nc21 | 6.26%
52 | O=S(=O)(c1ccc(Cl)cc1)c1nc(-c2ccco2)oc1N1CCOCC1 | -55.4%
53 | CCc1nn(CCCC(=O)N2CCc3ccccc3C2)c(=O)c2cc3occc3n12 | -29%
54 | COc1ccc(N2CCN(C(=O)c3ccc(S(=O)(=O)NCc4ccco4)cc3)CC2)cc1 | -54.7%
